Data: PubChem BioAssay (Tox21)
Inconclusive results are not listed. Entries that show only a call come without a potency. The source made the active and inactive calls. The call rests on the fitted dose curve; in most records, active means well fitted inhibition curve with a large enough effect in the signal ratio in the repeat runs (not every such curve was filed as active); inconclusive means weak or mixed curves, or effect the other way; inactive means no such curve, though single readings can be large or run the other way; the % refers to the signal ratio. Where a SMILES comes first, the peptide text is derived from it.

Target: Estrogen receptor beta (Homo sapiens) (UniProt Q92731)
Experiment: qHTS assay to identify small molecule antagonists of the estrogen receptor beta (ER-beta) signaling pathway (AID 1259378)
Settings: ER-beta-UAS-bla HEK293T, beta-lactamase FRET ratio, 16 h; series mostly up to 92.4 µM
From the text: National Center for Advancing Translational Sciences [NCATS]
NIH Chemical Genomics Center [NCGC]
U.S. Environmental Protection Agency [EPA]
National Institutes of Environmental Health Sciences [NIEHS]
National Toxicology Program [NTP]
U.S. Food and Drug Administration [FDA]
Estrogen receptor (ER), a nuclear hormone receptor, plays an important role in development, metabolic homeostasis and reproduction. Two subtypes of ER, ER-alpha and ER-beta, have similar expression patterns with some uniqueness in both types. Endocrine disrupting chemicals (EDCs) and their interactions with steroid hormone receptors like ER causes disruption of normal endocrine function. To identify the compounds that inhibit ER signaling, an ER-beta-UAS-bla GripTite cell line (Life Technologies, Madison, WI, USA) containing a beta-lactamase reporter gene under the control of an UAS response element was used to screen Tox21 10K compound library.
Tox21 Assay Protocol Summary:
ER-beta-UAS-bla HEK293T cells were dispensed at 2,000 cells/4 uL of assay medium containing 2% charcoal stripped FBS per well into black wall/clear-bottom 1536-well plates using a Multidrop Combi (ThermoFisher Scientific, Waltham, MA) dispenser. After the assay plates were incubated at a 37C and 5% CO2 for 6 hr, 23 nL of compounds dissolved in DMSO, positive controls or DMSO only was transferred to the assay plate by a Pintool station (Kalypsys, San Diego, CA), followed by addition of 1 uL (1nM as final concentration) of 17-beta-estradiol (E2) in assay medium using a BioRAPTR FRD (Flying Reagent Dispenser, Aurora Discovery, San Diego, CA). The plates were incubated at 37C and 5% CO2 for 16 hr. Then 1 uL of LiveBLAzerTM B/G FRET substrate was added using a Flying Reagent Dispenser, the plates were incubated at room temperature for 2 hours, and fluorescence intensity was measured by an Envision plate reader (PerkinElmer, Shelton, CT).

Sequence of Estrogen receptor beta (Homo sapiens) (Q92731 whole entry, looked up): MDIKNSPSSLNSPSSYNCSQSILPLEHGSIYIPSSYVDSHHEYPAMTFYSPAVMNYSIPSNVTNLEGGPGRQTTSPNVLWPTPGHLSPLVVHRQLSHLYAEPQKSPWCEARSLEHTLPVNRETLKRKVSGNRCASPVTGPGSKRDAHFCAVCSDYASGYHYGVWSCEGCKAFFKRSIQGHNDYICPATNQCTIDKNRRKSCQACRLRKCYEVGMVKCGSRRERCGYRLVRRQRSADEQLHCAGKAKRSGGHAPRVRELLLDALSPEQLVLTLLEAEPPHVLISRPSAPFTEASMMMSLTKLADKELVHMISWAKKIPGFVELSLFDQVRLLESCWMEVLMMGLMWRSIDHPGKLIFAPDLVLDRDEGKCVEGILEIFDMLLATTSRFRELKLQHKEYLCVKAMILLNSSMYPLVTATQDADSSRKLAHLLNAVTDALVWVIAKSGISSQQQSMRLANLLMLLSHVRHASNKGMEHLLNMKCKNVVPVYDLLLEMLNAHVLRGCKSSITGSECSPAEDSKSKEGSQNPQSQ

Compound | Potency
OC1(c2ccc(Cl)cc2)CCNCC1 | inactive
C=C(C)[C@@H]1CC=C(C)C(=O)C1 | inactive
C[C@H]1[C@@H](c2ccccc2)NC(=O)N1C | inactive
Cc1ccc2c(c1)C(=O)c1ccccc1C2=O | inactive
CCN(CC)CCN | inactive
CC(C)OC(=O)OCOP(=O)(CO[C@H](C)Cn1cnc2c(N)ncnc21)OCOC(=O)OC(C)C | inactive
CC(C)=CCC/C(C)=C/COC=O | inactive
OCC1(CO)COCOC1 | inactive
CC(=O)CC(=O)OC(C)(C)C | inactive
CC1(C)[C@H]2CC[C@](C)(C2)[C@H]1O | inactive
CC(C)Cn1cnc2c1c(=O)n(C)c(=O)n2C | inactive
O=C(CCCl)NCCc1ccccc1 | inactive
CC(N)CCCC(C)(C)O (stereo not given) | inactive
COC(=O)/C=C\C(=O)O | inactive
COC(=O)CCCCC(CCSS/C(CCO)=C(\C)N(C=O)Cc1cnc(C)nc1N)SC(C)=O (stereo not given) | inactive
CN(C)CC/C=C1/c2ccccc2COc2ccc(CC(=O)O)cc21 | inactive
CCCCSCCCC | inactive
CCCC(=O)OCCC(C)CCC=C(C)C (stereo not given) | inactive
O=C(O)c1cc2ccccc2nc1C(=O)O | inactive
CCCC(=O)Nc1ccc(OCC(O)CNC(C)C)c(C(C)=O)c1 (stereo not given) | inactive

Compound | Potency
COc1nc(N)nc2nc[nH]c12 | inactive
CCOc1ccccc1OCC1CNCCO1 (stereo not given) | inactive
c1ccc(-c2nn[nH]n2)cc1 | inactive
CC(Oc1cc(Cl)ccc1Cl)C(=O)O (stereo not given) | inactive
CCCCCCCCCCCCCCCCCC#N | inactive
O=C(O)CNC(=O)CNC(=O)CNC(=O)CSC(=O)c1ccccc1 | inactive
CC(C)(CO)C(O)C(=O)NCCCO (stereo not given) | inactive
Cc1c(C(=O)c2c[nH]n(C)c2=O)ccc(S(C)(=O)=O)c1C1=NOCC1 | inactive
O=NN(CCCl)C(=O)NC1CCCCC1 | inactive
CC(=O)N[C@@H](CO)C(=O)N[C@@H](CC(=O)O)C(=O)N[C@@H](CCCCN)C(=O)N1CCC[C@H]1C(=O)O (Ac-SDKP-OH) | inactive
COP(=O)(O)OP(=O)(O)OC | inactive
CCCCCCCCCCCCCCC(=O)NC(CO)CCCCCCCCCCCCCC (stereo not given) | inactive
C/C(CC(C)C)=N\O | inactive
Cc1cccc(Cl)c1 | inactive
CC1=C(C(=O)O)N2C(=O)[C@@H](NC(=O)[C@H](N)c3ccccc3)[C@H]2SC1 | inactive
C[C@]12CCC(=O)C=C1CC[C@H]1[C@@H]3CC[C@](O)(C(=O)CO)[C@@]3(C)C[C@H](O)[C@@]12F | inactive
CCO[Si](CC)(OCC)OCC | inactive
CC(CO)(CO)CO | inactive
CCCCOCCOC(=O)COc1ccc(Cl)cc1Cl | inactive
C=CC(=O)OCC1CCCO1 (stereo not given) | inactive
